Only some compounds are listed: those with a hit (about 0.9% of all), similar ones and a draw of the others.
IP6K1 inhibitor: IP6K1 kinase inhibition; AID 1645851; activity change, % (series mostly up to about 58 µM); hit rate 0.81% among 140,000; IP6K1 kinase, ADP-Glo luminescence, 2 h; hits give low values; in the data active means activity change below about -25%
Target sequence (Q92551 whole entry, looked up): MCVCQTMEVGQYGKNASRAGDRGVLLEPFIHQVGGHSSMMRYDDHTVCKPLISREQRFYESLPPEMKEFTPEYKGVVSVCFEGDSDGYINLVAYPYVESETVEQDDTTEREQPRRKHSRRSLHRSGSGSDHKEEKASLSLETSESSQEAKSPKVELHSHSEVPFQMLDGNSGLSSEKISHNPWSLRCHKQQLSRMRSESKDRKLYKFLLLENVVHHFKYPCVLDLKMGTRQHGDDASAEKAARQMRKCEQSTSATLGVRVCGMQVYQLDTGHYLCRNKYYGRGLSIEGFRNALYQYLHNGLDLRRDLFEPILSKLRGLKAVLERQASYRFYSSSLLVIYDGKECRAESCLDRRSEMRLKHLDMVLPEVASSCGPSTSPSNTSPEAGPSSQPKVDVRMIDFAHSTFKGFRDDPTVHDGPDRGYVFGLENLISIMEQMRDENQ
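ADP-Glo luminescence measures ADP made by human IP6K1 during a 2 h RT reaction with ATP/IP6 (mix at 1.3 mM/130 uM); top library doses 57.5 and 19.1 uM final.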
SNCA expr inh: inhibitors of alpha-synuclein (SNCA) gene expression. HEK-293 SNCA-luciferase knock-in, luminescence, 24 h. Potency, µM (series often up to 57.2 µM), most hits filed as inhibitors. hit rate 0.17% among 140,000; further: nearly all actives have a fitted effect of over 45% in size
GPT2 inhibitor: inhibitors of human GPT2 alanine aminotransferase. Recombinant GPT2, coupled pyruvate oxidase/HRP Amplex Red fluorescence. Potency, µM (doses to about 57.7 µM), usual class: inhibitors. AID 1671188. hit rate 0.25% among 100,000. Q8TD30; further: nearly all actives have a fitted effect of over 60% in size
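Fluorescence of coupled pyruvate oxidase/HRP/Amplex Red system (50uM Amplex, 30 min, dark) reports pyruvate formed by GPT2. Enzyme reaction: 10ng/uL GPT2, 2mM L-alanine, 250uM a-KG, 30 min room temperature, pH 7.5; 50uM AOA control.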
HEK293 viab: counter-screen for SNCA expression inhibitors: cell viability | HEK-293-SNCA-luc viability, GF-AFC fluorescence, 24 h | Potency, µM (top dose mostly 57.1 µM), most hits filed as cytotoxic | hit rate 0.12% among 150,000; further: nearly all actives have a fitted effect of over 30% in size
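HEK-293-SNCA-luc cells (1500/well) plated 24 h, then exposed 24 h to a dilution series; GF-AFC added 30 min at 37C, fluorescence 405/540 nm; normalised to medium-only and DMSO wells, Hill fit.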
IP6K1 inh cnf: confirmation of human IP6K1 inhibitors | Potency, µM (series often up to 49 µM), hits mostly inhibitors | hit rate 13% among 1,200 | shares compounds with IP6K1 inhibitor | recombinant IP6K1 kinase, ADP-Glo luminescence, 2 h | AID 1645852; further: nearly all actives have a fitted effect of over 65% in size
Of the large screens only hits and unclear results are named; the others gave an inactive call (follow-up assays come after a bar, where shown). Unless noted, the call rests on the fitted dose curve; in most records, active means well fitted curve in the direction sought with a large enough effect; inconclusive means small, poorly fitted or top-dose-only effect, or another doubt; inactive means no such curve, though single readings can be large; an effect the other way counts as inactive or inconclusive.

CCOC(=O)c1ccc(O)cc1	none
CCOc1ccc(Cn2c(CNS(=O)(=O)c3cccc(Cl)c3)nc3cccnc32)cc1	none (no result: GPT2 inhibitor)
O=C(C1CCCN1C(=O)Nc1ccc(Cl)cc1)N1CCC(N2CCCC2=O)CC1 (centres undefined)	none
O=C(C1CCN(c2nccc(Nc3ccccc3Cl)n2)CC1)N1CCC(Cc2ccccc2)CC1	none
CCCC(=O)Nc1cc(C2CC2)nn1-c1ccccc1	GPT2 inhibitor inconclusive
O=S(=O)(NCc1ccc(F)cc1)c1ccc(N2CCCCS2(=O)=O)cc1	IP6K1 inhibitor -32 (no result: GPT2 inhibitor) | IP6K1 inh cnf inactive
CC(C)CNC(=O)c1ccc2nnc(-c3cccc(C(F)(F)F)c3)n2c1	none
O=C(Cc1c[nH]c2ncc(-c3cccc(Cl)c3)cc12)NCc1cccnc1	IP6K1 inhibitor -27 | IP6K1 inh cnf inconclusive
CCN1CC2(CCN(C(=O)c3cnc4c(O)cccn4c3=O)CC2)OC1=O	IP6K1 inhibitor -27, HEK293 viab inconclusive | IP6K1 inh cnf inactive
COc1ccc(OC(=O)c2nc(SCc3ccccc3F)ncc2Cl)cc1	IP6K1 inhibitor -34, SNCA expr inh inconclusive (no result: GPT2 inhibitor) | IP6K1 inh cnf inactive
CCN(CC)C(=O)c1ccc(Nc2nc(OCC3CCCCC3)c3[nH]cnc3n2)cc1	IP6K1 inhibitor -40.5 (no result: SNCA expr inh) | IP6K1 inh cnf 10.3µM
C#CCn1c(/C=C/c2ccc(Cl)cc2)nc2ccccc21	none (no result: GPT2 inhibitor)
COc1ccc(-c2nc3c(c(-c4ccccc4)n2)CN(C(=O)c2ccccc2F)CC3)cc1	HEK293 viab inconclusive
Cc1c(C(=O)Nc2cccc(C(F)(F)F)c2)sc2nc[nH]c(=O)c12	IP6K1 inhibitor -32 (no result: GPT2 inhibitor) | IP6K1 inh cnf inconclusive
Cc1ccc(Cl)cc1NC(=O)c1cccc(NC(=O)N2CCSc3ncccc32)c1	none (no result: GPT2 inhibitor)
O=C(/C=C/c1ccc(O)c(O)c1)O[C@@H]1[C@@H](O)[C@H](OC2CCCCC2O)O[C@H](CO)[C@H]1O (some centres undefined)	none (no result: SNCA expr inh)
CCC(O)C(=O)N1CCc2onc(-c3ccc(-c4ccccc4)cc3)c2C1 (centres undefined)	IP6K1 inhibitor -46.6, HEK293 viab inconclusive | IP6K1 inh cnf inconclusive
COc1ccccc1NC(=O)c1cc(S(=O)(=O)N2CCN(c3ccccc3Cl)CC2)ccc1F	none (no result: GPT2 inhibitor)
O=C(c1ccc(-c2ncc3cnc(-c4cccc(F)c4)cn23)cc1)N1CC(O)C1	IP6K1 inhibitor -29.2 | IP6K1 inh cnf inactive
O=C(O)c1cccc(Nc2ncnc3ccc(Br)cc23)c1	IP6K1 inhibitor -26 (no result: GPT2 inhibitor) | IP6K1 inh cnf inconclusive
COCCCNC(=O)C1CCN(C(=O)c2ccc(-c3ccccc3OC)cc2)CC1	none
CC(C)c1cc(C(C)C)c(CC(=O)NS(=O)(=O)Oc2c(C(C)C)cccc2C(C)C)c(C(C)C)c1	IP6K1 inhibitor -32.4 | IP6K1 inh cnf inconclusive
OC[C@H]1C[C@@H](NCc2cccc(Cl)c2)[C@H](O)[C@@H]1O	none
COc1ncc(-c2cccc(COc3ccc4c(cnn4CC[S+](C)(=O)[O-])c3)c2)cn1	GPT2 inhibitor inconclusive
Cc1ccc2nc(C3CCCN(CC4CCCC4)C3)[nH]c(=O)c2c1 (centres undefined)	SNCA expr inh inconclusive
Cc1nc(C)n(CCCNc2nccc(-c3ccccn3)n2)n1	none
CCC(=O)N1CCc2cc(Br)cc(S(=O)(=O)CCC(=O)NCCc3ccccc3)c21	none (no result: GPT2 inhibitor)
COc1ccc(NC(=O)CN2CCN(Cc3ccccc3Cl)S2(=O)=O)cc1Cl	IP6K1 inhibitor -29.4 (no result: GPT2 inhibitor) | IP6K1 inh cnf inconclusive
O=C1NCC2(CCCN(C(=O)c3cnc4c(O)cccn4c3=O)C2)O1 (centres undefined)	none
C[C@@H]1CN(C(=O)c2cnc3c(O)cccn3c2=O)CC[C@@]1(O)C1CCC1	IP6K1 inhibitor -28.3, GPT2 inhibitor inconclusive | IP6K1 inh cnf inactive
Cc1c(C(=O)N(Cc2ccccc2F)C2CCS(=O)(=O)C2)oc2ccccc12 (centres undefined)	IP6K1 inhibitor -61 (no result: GPT2 inhibitor) | IP6K1 inh cnf inactive
Cc1ccc(C(=O)Nc2ccc(S(=O)(=O)O)c3cc(S(=O)(=O)O)cc(S(=O)(=O)O)c23)cc1NC(=O)c1cccc(NC(=O)Nc2cccc(C(=O)Nc3cc(C(=O)Nc4ccc(S(=O)(=O)O)c5cc(S(=O)(=O)O)cc(S(=O)(=O)O)c45)ccc3C)c2)c1	IP6K1 inhibitor -94.8, HEK293 viab inconclusive | IP6K1 inh cnf 3.26µM

Screening data as filed in PubChem.
